# Sampled rows, rich in hits. Any-hit rate of the full collection: about 4.6%.
# ADAM10 inh – human ADAM10 inhibitors, primary screen, biochemical, QFRET, HTS. hit rate 0.62% among 370,000. inhibition, % at 7 µM. recombinant ADAM10, EDANS/DABCYL FRET peptide cleavage, 3 h;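 active = inhibition above a per-campaign cutoff equal to the mean of compounds falling between control-based bounds plus 3 SD, cut at about 20% in these data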;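 also: 0% = DMSO wells while the 100% control is not disclosed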
# NR3A LBD binder – binders of NR3A ligand-binding domain, primary screen, biophysical, differential scanning fluorimetry, uHTS. Tm shift relative to glycine control, % at 25 µM. hit rate 2.5% among 340,000. AID 1259313, 2017. Glutamate receptor ionotropic, NMDA 3A (GRIN3A) ligand-binding domain. NR3A LBD differential scanning fluorimetry, Tm shift; 0% = protein alone, 100% = glycine-bound protein;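 active = melting temperature shift of at least 10% of the positive control shift, at one fixed dose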
# ADAM17 inh – ADAM17 inhibitors, primary screen, biochemical, QFRET | Disintegrin and metalloproteinase domain-containing protein 17 (Homo sapiens), P78536 | recombinant ADAM17, EDANS/DABCYL FRET peptide cleavage | inhibition, % at 6.95 µM | hit rate 0.83% among 370,000;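 active = inhibition above the mean of compounds lying between control limits plus 3 SD, set per campaign, cut at about 8.5% in these data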;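 also: 0% = DMSO-only wells as the low control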
# FAS TE block – FAS thioesterase domain inhibitors, primary screen, biochemical, fluorescence intensity, uHTS | hit rate 0.67% among 360,000 | recombinant FAS-TE, OMFH fluorogenic substrate, fluorescence endpoint | AID 602261, 2012 | inhibition, % at 15 µM;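 active = compounds whose normalised, plate-corrected inhibition of enzyme fluorescence in the single-dose primary screen is 50% or more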;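 also: 0% = DMSO with enzyme and 100% = substrate without enzyme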
# proKLK7 act – proKLK7 zymogen activators, primary screen, biochemical, fluorescence intensity | Kallikrein-7 (Homo sapiens), P49862 | purified proKLK7, EDANS-DABCYL substrate fluorescence; 100% is mature enzyme control, 0% vehicle | activation, % at 7 µM | hit rate 0.9% among 370,000 | AID 652039, 2013;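 active = activation above the mean of all tested compounds plus 3 SD, computed per campaign excluding outliers beyond control limits, cut at about 13% in these data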
# Target sequence (P49862 whole entry, looked up): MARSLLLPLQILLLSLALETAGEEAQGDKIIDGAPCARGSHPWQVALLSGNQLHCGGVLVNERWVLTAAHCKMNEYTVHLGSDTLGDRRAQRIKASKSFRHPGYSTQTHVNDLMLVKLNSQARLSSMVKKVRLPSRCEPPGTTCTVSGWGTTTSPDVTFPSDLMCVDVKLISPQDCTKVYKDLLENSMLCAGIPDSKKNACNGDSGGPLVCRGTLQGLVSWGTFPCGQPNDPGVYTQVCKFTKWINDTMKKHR
# FAS-TE conf – FAS thioesterase domain inhibitors, confirmation, biochemical, fluorescence intensity, single concentration; shares compounds with FAS TE block; recombinant FAS-TE, OMFH fluorogenic substrate; inhibition, % at 15 µM; hit rate 45% among 2,300;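 active = compounds inhibiting the enzyme by at least 50% at 15 µM in any one of the replicates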;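 also: 0% = enzyme with DMSO only and 100% = wells lacking enzyme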
# KLK7 act conf – proKLK7 zymogen activators, confirmation, biochemical, fluorescence intensity, triplicate; purified proKLK7, EDANS-DABCYL substrate fluorescence; scaled: vehicle 0, mature enzyme 100; activation, % at 7 µM; shares compounds with proKLK7 act; hit rate 68% among 3,200;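 active = activation, as change over the incubation, above the mean of all tested compounds plus 3 SD, cut at about 13% in these data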
# EDANS-DABCYL int – EDANS-DABCYL substrate optical interference, artefact control for kallikrein-7 zymogen activator project, biochemical, fluorescence intensity, high throughput. activation, % at 7 µM. no enzyme, 4 h; solvent 0%, active enzyme control 100%. hit rate 80% among 3,200. shares compounds with proKLK7 act. AID 686952, 2013;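 active = activation above the all-compound mean plus 3 SD, ignoring values outside control-based bounds, cut at about 4.8% in these data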;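 also: value is the 4 h activation minus the activation read at time zero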
# ADAM10 confirm – human ADAM10 inhibitors, confirmation, biochemical, QFRET, triplicate; shares compounds with ADAM10 inh; ADAM10 QFRET peptide cleavage, EDANS fluorescence; AID 743208, 2013; hit rate 1% among 2,100; inhibition, % at 6.95 µM;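 active = inhibition above about 20% chosen separately for each screening run, limit read from the data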;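 also: 0% = DMSO wells and 100% = marimastat wells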
# ADAM17 counter – ADAM17 inhibitors, counter-screen for ADAM10 exosite inhibitor project, biochemical, QFRET, high throughput; shares compounds with ADAM10 inh; ADAM17 QFRET peptide cleavage, EDANS fluorescence; inhibition, % at 6.95 µM; hit rate 0.5% among 2,100;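 active = mean triplicate inhibition above the solvent-only control wells' mean plus 3 SD, cut at about 12% in these data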;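 also: 0% = DMSO wells and 100% = marimastat wells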
# ADAM10 counter – ADAM10 inhibitors, counter-screen for ADAM17 exosite inhibitor project, biochemical, FRET, human ADAM10; inhibition, % at 6.95 µM; shares compounds with ADAM17 inh; AID 743256, 2014; recombinant ADAM10, EDANS/DABCYL FRET peptide cleavage, 3 h; hit rate 47% among 2,900;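 active = mean inhibition over the triplicate runs exceeds the activity threshold set in the earlier primary screen, cut at about 20% in these data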;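 also: 0% = DMSO wells and 100% = marimastat wells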
# ADAM17 confirm – ADAM17 inhibitors, hit retest, confirmation, biochemical, QFRET peptide cleavage. AID 743257, 2014. hit rate 65% among 2,900. recombinant ADAM17, EDANS/DABCYL QFRET peptide cleavage. shares compounds with ADAM17 inh. inhibition, % at 6.95 µM;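 active = mean inhibition across replicates above the hit cutoff set in the primary screen, cut at about 8.5% in these data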;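 also: 0% = DMSO wells and 100% = marimastat wells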
# Active calls of the source: *; i = inactive; · = no result given.
SMILES,ADAM10 inh,NR3A LBD binder,ADAM17 inh,FAS TE block,proKLK7 act,FAS-TE conf,ADAM10 counter,ADAM17 confirm,others
COC(=O)[C@]12C[C@H](CC(=O)N3CCOCC3)C(=O)N(Cc3ccc4c(c3)OCO4)C1=C[C@H](C(C)C)O[C@@H]2C1CC1,-198,·,-5,·,0,·,·,·,
COC(=O)CNC(=O)/C=C/c1cc(Br)ccc1OC,-37,0,-14,-1,1,·,·,·,
N#Cc1c(-c2ccccc2)c(-c2ccccc2)nn(CC(=O)NNC(=O)Nc2ccc(Cl)c(Cl)c2)c1=O,9,10,15*,69*,2,48*,27*,18*,
O=C(C1CCN(c2ncnc3c2sc2cccc(F)c23)CC1)N1CCN(Cc2ccc(F)cc2)CC1,-59,·,-15,·,-3,·,·,·,
Cc1cn(CCC(=O)Nc2ccc(N3CCOCC3)cc2)c2ccccc12,1,0,1,0,0,·,·,·,
Cc1cc(S(=O)(=O)Nc2ccc(N3CCOCC3)cc2)ccc1Br,6,-1,2,10,0,·,·,·,
COC(=O)[C@@]12CCCCC=C1N(CCc1ccc(Cl)cc1)C(=O)[C@H]2CC(=O)NCC12CC3CC(CC(C3)C1)C2,-1,·,-4,·,0,·,·,·,
CCOc1ccc(-n2c(SCC(=O)Nc3cccc4ccccc34)nnc2-c2cccs2)cc1,4,·,5,·,-1,·,·,·,
COc1ccc([N+](=O)[O-])cc1NC(=O)CSc1ccc2ccccc2c1,10,1,9.6*,55*,-1,44,21*,8,
CCCN(CC(=O)Nc1cc(Cl)cc(Cl)c1)CC(=O)Nc1ccc(F)c(F)c1F,28*,20*,13*,51*,0,34,·,·,ADAM10 confirm=12;ADAM17 counter=3
O=c1[nH]c2cc3c(cc2cc1CN(Cc1nnnn1CC1CCCO1)C1CCCC1)OCO3 (stereo unspecified),-19,-2,-13,-14,1,·,·,·,
O=C1c2ccccc2NC(c2ccccn2)N1c1ccc(Cl)cc1 (stereo unspecified),i,0,-265,-6,12,·,·,·,
C[C@H](CO)N1C[C@H](C)[C@@H](CN(C)C(=O)Nc2ccccc2)Oc2c(NC(=O)Nc3ccc(C(F)(F)F)cc3)cccc2C1=O,26*,28*,12*,83*,0,92*,37*,19*,ADAM10 confirm=2;ADAM17 counter=0
O=C(COc1cccc(Oc2ccccc2)c1)Nc1ccc(SC(F)F)cc1,18,1,10*,81*,0,55*,32*,18*,
CCOC(=O)C1=C(C(=O)OCC)C2N(Cc3ccc(Br)cc3)c3ccccc3[C@@]23C[C@@H](C(=O)OC)N(S(=O)(=O)c2ccc(OC)cc2)C3=N1 (stereo partly specified),-11,·,-5,·,0,·,·,·,
Cc1cc(C)c(Cn2cnc(-c3ccc([N+](=O)[O-])cc3)c2)c(C)c1,29*,-4,-16,54*,0,53*,·,·,ADAM10 confirm=4;ADAM17 counter=1
COC(=O)C[C@@H]1CC[C@H]2[C@@H](COc3ccc(NC(=O)c4ccc(Cl)cc4)cc3C(=O)N2C)O1,-15,·,-10,·,0,·,·,·,
O=C1CC(N(CCc2ccccc2)C(=S)Nc2cc(Cl)ccc2Cl)C(=O)N1c1c(Cl)cccc1Cl (stereo unspecified),21*,16*,12*,56*,1,9,24*,13*,ADAM10 confirm=15;ADAM17 counter=4
COC(=O)[C@]12C[C@H](CC(=O)NCCC(C)C)C(=O)N(Cc3ccc(Cl)cc3Cl)C1=C[C@H](COCc1ccccc1)O[C@@H]2C,8,·,3,·,0,·,·,·,
O=C(NNS(=O)(=O)c1ccccc1[N+](=O)[O-])c1cc2ccccc2cc1O,-24,1,-2,0,14*,·,·,·,KLK7 act conf=22*;EDANS-DABCYL int=20*
COCCOc1ccc(C(F)(F)F)cc1NC(=O)COC(=O)c1cc([N+](=O)[O-])ccc1N1CCOCC1,22*,-10,8.9*,72*,1,30*,17,8.9*,ADAM10 confirm=2;ADAM17 counter=0
Cc1ccc2c(c1)-c1c(cnn1CC(=O)NCCc1ccc(Cl)cc1)CO2,-3,·,-2,·,1,·,·,·,
O=C(Nc1ccc(F)cc1)OCc1cn(Cc2c(F)cccc2F)nn1,3,·,-2,·,0,·,·,·,
NC(=O)[C@H]1CC2(CC(c3cccc(NC(=O)COc4ccc(Cl)cc4)c3)=NO2)CN1C(=O)C(c1ccccc1)c1ccccc1 (stereo partly specified),31*,11*,12*,73*,1,21,30*,15*,ADAM10 confirm=12;ADAM17 counter=4
CCN1C(=O)[C@@H]2[C@@H](c3ccc(-c4ccc(OC)cc4)c(OC)c3)N3CCCC[C@@]3(C(=O)OC)[C@@H]2C1=O,2,0,9.3*,51*,1,-4,-7,-1,
O=C(/C=C/c1cccc([N+](=O)[O-])c1)NCCSCc1ccccc1Cl,19,-4,8.9*,75*,0,8,27*,14*,
CC(C)CNC(=O)CSc1ccc(S(=O)(=O)N(C)C2CCCCC2)cn1,1,1,-1,0,1,·,·,·,

# Screens as filed in PubChem.
